Bioassay records as filed in PubChem.
ANO1 block – TMEM16A chloride channel inhibitors, primary screen, cell-based, HTS; HEK293 TMEM16A/YFP iodide influx fluorescence, ionomycin; normalized B-score (activity score, 25-100; higher = stronger inhibition) at 10 µM; hit rate 1.2% among 310,000;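 active = ratio plate-corrected score three or more library SD toward inhibition, starting fluorescence score within five deviations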;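 note: score derived from kinetic fluorescence span divided by baseline fluorescence per well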
KCNK9 inh – KCNK9 potassium channel inhibitors, primary screen, HEK293 cells, thallium flux; hit rate 1.2% among 310,000; AID 488922, 2010; B-score at 10 µM; FluxOR thallium flux fluorescence; hits give low values; Potassium channel subfamily K member 9 (Homo sapiens), Q9NPC2;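 active = ratio B-score over 3 SD below the library mean, with starting fluorescence within 5 SD of its mean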;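 note: negative B-score means less thallium flux so channel inhibition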
Target sequence (Q9NPC2 whole entry, looked up): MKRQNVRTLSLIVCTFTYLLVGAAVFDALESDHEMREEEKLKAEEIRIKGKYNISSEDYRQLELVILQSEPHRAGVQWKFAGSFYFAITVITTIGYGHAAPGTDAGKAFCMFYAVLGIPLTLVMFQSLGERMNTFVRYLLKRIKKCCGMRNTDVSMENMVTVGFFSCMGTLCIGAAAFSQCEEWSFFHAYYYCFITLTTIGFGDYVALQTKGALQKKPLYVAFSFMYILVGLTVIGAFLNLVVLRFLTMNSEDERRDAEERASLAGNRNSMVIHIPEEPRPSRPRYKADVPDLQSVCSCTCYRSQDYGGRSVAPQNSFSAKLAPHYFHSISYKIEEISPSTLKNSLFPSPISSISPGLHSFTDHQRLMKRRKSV
Kir21 inh – inhibitors of mouse Kir2.1 inward-rectifier potassium channel | HEK293-Kir2.1, FluxOR thallium flux fluorescence; hits give low values | Inward rectifier potassium channel 2 (Mus musculus), P35561 | hit rate 0.85% among 310,000 | B-score at 10 µM;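 active = fluorescence ratio B-score at or below minus 3 SD of library scores, with starting-brightness B-score within 2 SD, cut at about -4.2 in these data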;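 note: channel flux triggered by added potassium and thallium sulfate stimulus; B-score of peak minus minimum fluorescence over baseline after thallium stimulus; more negative B-score means stronger Kir2.1 block with less thallium influx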
TMEM16A act – TMEM16A chloride channel activators or potentiators, primary screen, cell-based, HTS. Anoctamin-1 (Mus musculus), Q8BHY3. HEK293 TMEM16A/YFP-H148Q/I152L, iodide quench fluorescence; hits give low values. B-score at 10 µM. hit rate 0.3% among 340,000. AID 623877, 2012;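 active = fluorescence-ratio B-score plate-corrected deviation score at least 3 library SD below zero, with starting fluorescence score within 5 deviations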;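 note: channel opened by trigger with iodide after compound preincubation; score built on the fluorescence ratio of max minus min over baseline; more negative score means more quench and so TMEM16A activation or potentiation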
KCNK3 block – human KCNK3 channel inhibitors, primary screen, CHO cells, FluxOR thallium flux, B-score. FluxOR fluorescence; hits give low values. B-score at 10 µM. hit rate 0.84% among 340,000;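 active = B-score under library mean minus 4 SD, starting fluorescence ratio at most library mean plus 5 SD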;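 note: more negative B-score means stronger inhibition of thallium flux through KCNK3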
KCNK9 block conf – KCNK9 potassium channel inhibitors, confirmation, HEK293 cells, thallium flux, duplicate; shares compounds with KCNK9 inh; FluxOR thallium flux fluorescence; inhibition, % at 10 µM; hit rate 43% among 4,900; AID 492992, 2010;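 active = thallium signal inhibited by more than 5 SD of the compound-free buffer control wells, on both duplicate plates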;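 note: 0% = assay buffer control wells without compound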
Kir2-1 spec – mouse Kir2.1 channel inhibition, confirmation, selectivity assay for KCNK9 modulator project, cell-based, HEK293, thallium flux | Kir2.1 cells, FluxOR thallium flux fluorescence | hit rate 4% among 4,900 | shares compounds with KCNK9 inh | inhibition, % at 10 µM;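 active = thallium signal drop more than 5 SD beyond the mean of the no-compound control wells, seen in both duplicate plates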;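 note: signal is fluorescence rise after thallium addition divided by baseline fluorescence; plate controls were assay buffer only for no effect and full block by chlorpromazine control for full effect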
KCNK9 uninduced – thallium flux in non-induced HEK293 cells, confirmation, counter-screen for KCNK9 inhibitor project, cell-based, second counter screen, non-induced KCNK9-HEK293; AID 492997, 2010; inhibition, % at 10 µM; FluxOR thallium flux; hit rate 40% among 4,900; shares compounds with KCNK9 inh;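 active = thallium signal drop beyond 5 SD of the untreated control mean, on both duplicate plates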;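 note: plate controls were buffer only IC0 wells for no effect and SID17386958 at its maximal inhibitory level for full effect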
* marks the source's active call; other numbers are inactive results; i = inactive; / = no result shown. Only some compounds are listed: those with a hit (about 3.5% of all), similar ones and a draw of the others.

SMILES | ANO1 block | KCNK9 inh | Kir21 inh | TMEM16A act | KCNK3 block | KCNK9 block conf | Kir2-1 spec | KCNK9 uninduced
COc1ccc(COc2ccsc2C(=O)Nc2ccc(Cl)cc2)cc1 | i | -9* | -0.28 | i | i | 44.5%* | i | 26.5%*
CCc1cccc(C)c1N(C(=O)Cn1c(COC)nc2ccccc21)C(C)COC (configuration not stated) | i | -10* | 2.74 | i | i | 40.5%* | i | 25.0%*
CC1CC(C)CN(S(=O)(=O)c2ccc3c(c2)CC(C)N3C(=O)C2CC2)C1 (configuration not stated) | i | i | -0.69 | i | i | i | i | i
Cc1ccc2nc(Cl)c3nnnn3c2c1 | i | i | -0.67 | i | i | / | / | /
CC/C(=N/OC(=O)c1cccc(C)c1)C(=O)c1cccs1 | i | i | 1.57 | i | i | / | / | /
COc1ccccc1OCC(=O)Nc1ccc(S(=O)(=O)N(C)c2ccccc2)cc1 | i | i | 1.91 | i | i | / | / | /
Brc1ccc(Oc2ncc(CN3CCN(c4ccccc4)CC3)s2)cc1 | i | i | -0.84 | / | i | i | i | i
N#CC1=C(N)OC2=C(CN(Cc3ccccc3)C/C2=C\c2cccnc2)C1c1cccnc1 (configuration not stated) | i | i | 2.15 | i | i | / | / | /
CCOP(=O)(OCC)c1nc(-c2cccc3ccccc23)oc1NCCc1ccc(OC)cc1 | i | i | -0.26 | i | i | i | i | 28.5%*
CCOC(=O)c1c(N)sc(C(O)(C(F)(F)F)C(F)(F)F)c1-c1ccc(F)cc1 | i | -9.27* | -0.47 | i | -12.2* | 54.0%* | i | 39.0%*
Cc1ccc(-n2c(CCc3ccccc3)n[nH]c2=S)cc1C | i | i | 0.43 | i | i | / | / | /
CC(=C/c1ccc(C(C)C)cc1)/C=N/NC(=O)CSc1ccccn1 | i | -19.7* | 2.11 | i | i | 60.5%* | i | 45.0%*
O=C(CN(Cc1ccc(F)cc1)C(=O)CNS(=O)(=O)c1ccccc1)NCC1CCCO1 (configuration not stated) | i | i | -0.31 | i | i | / | / | /
Cc1cc(C)cc(NC(=S)NC2CC3CCC(C2)N3Cc2ccco2)c1 (configuration not stated) | i | i | -1.12 | i | i | / | / | /
CN(Cc1ccc(C(F)(F)F)cc1)C(=O)c1ccc(Oc2ccccc2)cc1 | i | i | 0.04 | i | i | i | i | 25.5%*
Nc1nc(-c2cccs2)c(-c2cccs2)s1 | i | -8.8* | -1.47 | i | i | 44.0%* | i | i
CCCN1CCCc2cc(CN(CCCN3CCOCC3)C(=O)Nc3ccc(OCC)cc3)ccc21 | i | i | 0.02 | i | i | i | i | i
CC(=O)N1CCN(c2ncnc3ccccc23)CC1 | i | i | 1.86 | i | i | / | / | /
Cc1cccc(OCc2nc(-c3ccc(Br)o3)no2)c1 | i | i | 0.42 | i | i | i | i | 23.5%*
O=C(Nc1ccccc1)c1ccc(Br)o1 | i | i | -0.35 | i | i | / | / | /
CC(/C=C1\SC(=S)N(NC(=O)c2ccccc2C)C1=O)=C\c1ccccc1 | i | i | 0.54 | i | i | / | / | /
CCN(CC)CCCNC(=O)C1c2ccccc2Oc2ccccc21 | i | i | -2.18 | i | i | / | / | /
O=C(Nc1ccc(OC(F)F)c(Cl)c1)C(c1ccccc1)c1ccccc1 | i | -10.5* | -0.75 | i | i | 25.0%* | i | 41.0%*
CCC(C)[C@H]1COCCS(=O)(=O)N1Cc1ccccc1 (some centres not stated) | i | i | -1.13 | i | i | / | / | /
Cc1c(N=N/C(C(=O)Nc2ccccc2)=C(/O)c2ccccc2)c(=O)n(-c2ccccc2)n1C | i | -9.1* | -0.95 | i | i | i | i | 45.5%*
SMILES | ANO1 block | KCNK9 inh | Kir21 inh | TMEM16A act | KCNK3 block | KCNK9 block conf | Kir2-1 spec | KCNK9 uninduced
CCOCCCNC(=S)N1CCCN(c2nc3cc(C)c(C)cc3cc2C#N)CC1 | i | i | -0.15 | i | i | i | i | i
COc1ccc(N=C(c2ccccc2)c2c(C)[nH]n(-c3ccccc3)c2=O)c(OC)c1 | i | i | -0.7 | i | i | i | i | 32.5%*
N#Cc1c(N2CCN(C(=O)c3ccccc3Cl)CC2)nc(-c2ccccc2)c2c1CCCC2 | i | i | 2.08 | i | i | i | i | i
O=C(COc1ccc2c(c1)CCC2)N1CCN(c2ccccc2F)CC1 | i | i | -1.53 | i | i | i | i | i
CN(Cc1ccccc1F)C(=O)c1ccc(Oc2ccccc2)cc1 | i | i | -0.96 | i | i | i | i | i
O=C(c1ccc2[nH]ccc2c1)N1CCCC(Nc2ccccc2)C1 (configuration not stated) | i | i | -1.85 | i | i | / | / | /
O=C1C(=O)N(CCCN2CCOCC2)C(c2ccc([N+](=O)[O-])cc2)/C1=C(/O)c1ccc2c(c1)OCO2 (configuration not stated) | i | i | 0.66 | i | i | / | / | /
O=C(c1cccc(S(=O)(=O)N2CCOCC2)c1)N(CCO)Cc1ccccc1 | i | i | -2.61 | i | i | / | / | /
Cc1ccc(Oc2nccc(-c3ccc(Cl)cc3)n2)cc1 | i | i | 0.69 | i | i | / | / | /
COc1cccc(CNC(=O)CCCn2c(=S)[nH]c3cc4c(cc3c2=O)OCO4)c1 | i | i | -0.01 | i | i | / | / | /
Cc1ccn2c(/C=N/OCc3cccc(F)c3)c(-c3ccc(Cl)cc3)nc2c1 | i | -8.4* | -0.67 | i | i | i | i | 33.0%*
Cc1cc(-c2ccccc2)nc(N/N=C/c2ccc(O)cc2O)n1 | i | -15.3* | 2.34 | i | i | 75.0%* | i | 33.0%*
COc1ccc2oc(=O)c(/C(C)=N/Nc3ccccc3)cc2c1 | i | i | 0.12 | i | i | / | / | /
